Data reported in ChEMBL document CHEMBL1157539, “Thousands of chemical starting points for antimalarial lead identification” (Nature, 2010).

system: HepG2; experiment: GSK_TCMDC: Percent inhibition of human HepG2 cell line. Test compounds present at 10uM.; type: functional

In order of falling Inhibition:
1. Nc1nc(N)c2cc(NC(=O)c3ccc(Cl)c(Cl)c3)ccc2n1  100%
2. O=C(Nc1ccc(Cl)cc1)c1cccc(S(=O)(=O)NC2CCN(CC3CCCCC3)C2)c1.O=C(O)C(F)(F)F (stereo not given)  80%
3. CCN(CC)CCNc1nccc(N(C)c2ccc(NC(=O)Nc3cc(C(F)(F)F)ccc3F)cc2)n1.O=C(O)C(F)(F)F  74%
4. CCCc1c(C(=O)Nc2ccc3c(c2)CCN(C2CCC2)CC3)cnn1-c1ccc(Cl)cc1.O=C(O)C(F)(F)F  64%
5. Cl.N=c1n(CCN2CCCCC2)c2ccccc2n1CC(O)c1ccc(Cl)c(Cl)c1 (stereo not given)  50%
6. COc1cc(NC(=O)c2sc(-c3ccc(Cl)cc3)cc2NC(=O)c2cccc(N(C)C)c2)ccc1OCCN1CCCC1  49%
7. CCOc1cc(C=NNc2nc(C)cc(-n3nc(C)cc3C)n2)ccc1O  46%
8. N#Cc1cccc(NC(=O)Nc2cccc(-c3cccc(-c4nc5ccccc5[nH]4)c3)c2)c1  46%
9. Cl.c1cc(CNC2Cc3ccccc3C2)cc(-c2cnc(N3CCNCC3)nc2)c1  43%
10. N#Cc1ccc(-c2ccc(C(=O)NC3CCN(CCN4CCc5c(cccc5C(F)(F)F)C4)CC3)cc2)cc1  40%
11. Cc1cccc2nc(-c3cccc(-c4ccc(NC(=O)Cc5ccon5)cc4)c3)[nH]c12  34%
12. CN1CCN(CCCNCc2ccccc2-c2cccc(CNCc3ccc4c(c3)OCO4)c2)CC1.O=C(O)C(F)(F)F  34%
13. Cc1cccc2nc(-c3ccc(-c4cccc(NC(=O)C(=O)c5cccn5C)c4)cc3)[nH]c12  30%
14. O=C(O)C(F)(F)F.O=c1ccc2ccc(F)c3c2n1CC3CN1CCC(NCc2cccc(-c3ccccc3F)c2)CC1 (stereo not given)  29%
15. CC1CCCN1Cc1cccc(-c2ccc(C(=O)NCCOc3ccccc3)s2)c1.O=C(O)C(F)(F)F (stereo not given)  26%
16. O=C(Nc1cccc(CN2CCCN(Cc3ccsc3)CC2)c1)c1cc2ccccc2s1.O=C(O)C(F)(F)F  25%
17. CCCCn1c(C(C)Oc2ccc(Cl)cc2Cl)nc2cc(S(N)(=O)=O)ccc21 (stereo not given)  24%
18. Cc1cccc2nc(-c3cccc(-c4cccc(NC(=O)Nc5ccc(Cl)c(Cl)c5)c4)c3)[nH]c12  24%
19. CCCNCc1c(O)ccc2c(CNCCC)c(O)ccc12.Cl  24%
20. CC(C)CNCc1cccc(-c2cccc(CNc3ccc4ncccc4c3)c2)c1.O=C(O)C(F)(F)F  23%
21. CN1CCc2cc(NC(=O)c3cc4ccccc4s3)cc(-c3ccccc3)c2CC1.Cl  20%
22. O=C(Nc1ccc(Cl)c(-c2nc3ccccc3[nH]2)c1)c1ccc(-c2ccc(Cl)cc2)o1  16%
23. CCNc1cc(C)nc(Nc2ccc(NC(=O)C3CCCC3)cc2)n1  13%
24. CCN(CC)CC(O)c1cc(-c2ccc(OC)cc2)nc2cc(Cl)ccc12.Cl (stereo not given)  12%
25. CC(OC(=O)c1ccc(C(=O)NCC2CC2)cc1)C(C)(C)C (stereo not given)  10%
26. O=C(Nc1cccc(-c2ccc(-c3nc4ccccc4[nH]3)cc2)c1)c1cnn2cccnc12  9%
27. Oc1cc(NC[C@@H]2CCC[C@@H]2NCc2ccc(Cl)c(Cl)c2)nc2ccccc12  9%
28. COc1cccc(C(=O)C2CC2CN(C)CC(O)c2cc(C)c(OC)cc2C)c1.O=C(O)C(F)(F)F (stereo not given)  8%
29. O=C(Nc1cc(F)cc(-c2cccnc2)c1)c1ccc2c(=O)n(Cc3ccccc3)cnc2c1  7%
30. Cl.Oc1ccc2[nH]c(-c3cccs3)nc2c1CN1CCC(N2CCCC2)CC1  6%
31. COc1cc2nc(N[C@@H](CO)c3ccccc3)nc(NCc3ccccc3)c2cc1OC  6%
32. COc1cc(Nc2nccc(N3CCC(NC(=O)C4COc5ccccc5O4)C3)n2)cc(OC)c1OC (stereo not given)  5%
33. COc1ccc2nccc([C@@H](O)CN3CCC(NC(=O)/C=C/c4cccc(NC(C)=O)c4)CC3)c2c1  5%
34. COc1cccc2cc(C(=O)N[C@@H](CC(C)C)C(=O)N[C@H](/C=N/NC(=O)OC(C)(C)C)CC(=O)OC(C)(C)C)oc12  4%
35. COc1ccc(CNC2CCN(C)CC2)cc1-c1ccc(S(=O)(=O)NCCN2CCCC2)s1.O=C(O)C(F)(F)F  2%
36. CN1CCN(Cc2nc(-c3ccc4c(Nc5ccc(F)c(O)c5)ccnc4c3)cs2)CC1  0%
37. O=C(NC1CCCCCC1)[C@@H]1CCCN1C(=O)c1ccc(O)c(-c2ccc(Cl)c(Cl)c2)c1  0%
38. CCN(CC)Cc1cc(Nc2ccnc3cc(Cl)ccc23)ccc1O.Cl.Cl.Cl  0%
39. CCOc1ccc(-c2nonc2NC(=O)c2cccc(Cl)c2)cc1OCC  0%
40. Cc1ccc(S(=O)(=O)N2CCN(C(=O)c3cc(-c4cccs4)n[nH]3)CC2)c(C)c1  0%
